# Compounds with a hit are over-represented: about 1.9% of the library has one in this group of screens.
# IL-2 act = qHTS of IL-2 Activators | IL-2 activation reporter assay, cell-based qHTS; stimulated with anti-CD3/CD4/CD28 beads; in transgenic mouse T cells | activation, % (series mostly up to about 46 µM) | 360,000 compounds, 0.065% hits; in the data active means activation above about 50%; inconclusive means mostly about 30% to 49%; further: 0% is about no effect
#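 Unstimulated transgenic mouse T cells, 750 per well, received compound and, after 60 minutes, anti-CD3/anti-CD4 bead plus anti-CD28 stimulation. EGFP and DsRed were quantified after 18 hours.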
# Pin1 inhibitor = qHTS Assay to Find Inhibitors of Pin1; Pin1 FP peptide displacement, HiFluor488, 10 min; Potency, µM (series often up to 115 µM), for inactives: top-dose activity, negative = inhibition, actives largely listed as inhibitors; 390,000 compounds, 0.009% hits; active means well fitted inhibition curve with a large enough effect in the polarisation, with a control signal flat, not every such curve was filed as active; inconclusive means small, poorly fitted or top-dose-only effect, or effect the other way, or a change in a side signal; inactive means no such curve, though single readings can be large or run the other way; the % refers to the polarisation; further: potency means the concentration at half of the fitted maximal effect; on the % scale 0 is the no-effect control and ±100 the full control effect
# Target sequence (Q13526 whole entry, looked up): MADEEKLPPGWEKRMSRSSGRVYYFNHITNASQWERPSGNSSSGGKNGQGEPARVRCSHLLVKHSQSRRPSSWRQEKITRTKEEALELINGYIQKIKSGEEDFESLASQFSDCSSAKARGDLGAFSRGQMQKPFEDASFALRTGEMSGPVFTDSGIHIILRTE
# ClpP mod = qHTS Assay for Activators of ClpP. ATP-dependent Clp protease proteolytic subunit (Bacillus subtilis (strain 168)), P80244. purified B. subtilis ClpP, FRET peptide cleavage, 20 min. Potency, µM (titrated, usually from 57.5 µM), without a hit: top-dose activity change, negative = active. 340,000 compounds, 1.9% hits. AID 651965, 2013; active means well fitted falling curve with a large enough effect; inconclusive means small, poorly fitted or top-dose-only effect; inactive means no such curve, though single readings can be large or run the other way; further: potency means the concentration at half of the fitted maximal effect; the source files actives as falling curves though it sought activators and does not explain the sign; nearly all actives have a fitted effect of over 65% in size
#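 Buffer: 100 mM Tris/HCl pH8, 100 mM KCl, 0.05% low protease BSA, 2.5% glycerol, 0.01% Tween-20. ClpP 10 microg/mL final; 20 min RT; delta FRET normalized to ADEP and DMSO controls.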
# USP2a block = qHTS Assay for Inhibitors of Ubiquitin-specific Protease USP2a Using CHOP2 as the Reporter | Ubiquitin carboxyl-terminal hydrolase 2 (Homo sapiens), O75604 | 330,000 compounds, 0.01% hits | USP2 core, Ub-CHOP2 coupled fluorogenic reporter, 485/531 | Potency, µM (series often up to 38.3 µM), without a hit: at the highest dose activity change, negative = inhibition, hits mostly inhibitors;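 further: potency means the concentration at half of the fitted maximal effect; plate controls were DMSO wells for no effect and full inhibition by NEM control for full effect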
#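 Deubiquitinase activity read as fluorescence (485/531 nm) after Ub-CHOP2 cleavage activates the enterokinase reporter on its substrate; USP2 core 10nM, Ub-CHOP2 and substrate 25nM each, 30min compound preincubation then 60min RT; data normalized to NEM, curves fitted.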
# Integrin act MD = qHTS for Activators of Integrin-Mediated Alleviation for Muscular Dystrophy; alpha7betagal myoblasts, beta-gal FDG fluorescence, 48 h; Potency, µM (titrated, usually from 38.3 µM), without a hit: at the highest dose activation, usual class: activators; 350,000 compounds, 0.064% hits;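 further: potency means the concentration at half of the fitted maximal effect; 100% = response of the positive control SU9516; nearly all actives have a fitted effect of over 60% in size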
#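 Alpha7betagal+/- myoblasts (passage 13) were plated 16-24 hr, then exposed to compounds (1:260 dilution of DMSO stock) for 48 hours at 37C. After MPER lysis, β-galactosidase reporter activity was read as FDG fluorescence (ex 480/em 540) after 30 minutes.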
# PKM2 activator = qHTS Assay for Activators of Human Muscle isoform 2 Pyruvate Kinase; Pyruvate kinase PKM (Homo sapiens), P14618; purified PKM2, Kinase-Glo ATP luminescence, activation; response scale: 0% is enzyme alone, no compound; Potency, µM (highest dose often 57.5 µM), for inactives: top-dose activation, hits mostly activators; 260,000 compounds, 0.34% hits; AID 1631, 2009; further: potency means the concentration at half of the fitted maximal effect; on the % scale 0 is the no-effect control and ±100 the full control effect; nearly all actives have a fitted effect of over 55% in size
# Target sequence (P14618 whole entry, looked up, canonical isoform): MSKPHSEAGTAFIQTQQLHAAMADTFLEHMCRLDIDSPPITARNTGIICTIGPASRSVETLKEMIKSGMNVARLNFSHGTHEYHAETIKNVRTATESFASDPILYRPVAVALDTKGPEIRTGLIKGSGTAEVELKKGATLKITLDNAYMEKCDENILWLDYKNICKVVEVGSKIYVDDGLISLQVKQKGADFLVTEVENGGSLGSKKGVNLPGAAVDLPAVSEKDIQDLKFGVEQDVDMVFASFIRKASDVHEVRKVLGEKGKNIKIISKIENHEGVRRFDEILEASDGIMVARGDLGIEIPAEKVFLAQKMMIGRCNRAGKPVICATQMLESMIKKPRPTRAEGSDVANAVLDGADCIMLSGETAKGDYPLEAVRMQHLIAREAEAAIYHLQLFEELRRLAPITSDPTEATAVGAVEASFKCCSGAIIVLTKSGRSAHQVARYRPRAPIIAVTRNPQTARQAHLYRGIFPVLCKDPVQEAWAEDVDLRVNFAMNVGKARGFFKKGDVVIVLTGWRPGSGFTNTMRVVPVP
#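 Kinase-Glo luminescence reports ATP generated from ADP (0.1 mM) and PEP (0.5 mM) by purified hPK-M2 after 1 h at room temperature, pH 7.2 imidazole buffer; intermediate enzyme activity allows detecting inhibitors and activators.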
# Active calls of the source: *; ? = inconclusive; · = no result shown; [ ] = dose if it differs, or a comment. Unless noted, the call rests on the fitted dose curve; in most records, active means well fitted curve in the direction sought with a large enough effect; inconclusive means small, poorly fitted or top-dose-only effect, or another doubt; inactive means no such curve, though single readings can be large; an effect the other way counts as inactive or inconclusive.
SMILES,IL-2 act,Pin1 inhibitor,ClpP mod,USP2a block,Integrin act MD,PKM2 activator
CCN(CC)S(=O)(=O)c1ccc(NC(=O)CSc2nnc3c(n2)[nH]c2ccccc23)cc1,·,-7%,26%,·,·,·
COc1ccccc1CNC(=O)c1ccccc1NS(C)(=O)=O,0,2%,28µM*,6%,18%[7.66 µM],-7%
O=C(OC(C(=O)Nc1ccc([N+](=O)[O-])cc1Br)c1ccccc1)c1ccccc1 (stereo not given),1,13%,0%,1%,-4%,0%
COC(=O)C1=C(C)N=c2s/c(=C/c3ccoc3)c(=O)n2C1c1ccccc1 (stereo not given),2,?,1%,·,-17%,22µM*
C[N+]1(CC(=O)c2ccc(Cl)c(Cl)c2)CCOCC1,·,·,-1%,·,·,·
C=CCNc1nc(NCc2cccc(OC)c2)c2sc(-c3ccccc3)cc2n1,0,·,20µM*,·,·,·
O=C(Cc1ccc(-c2ccccc2)cc1)NO,·,·,-4%,·,·,·
O=C1CCc2cc(S(=O)(=O)Nc3ccc(Cl)c(Cl)c3)ccc2N1,·,-1%,·,·,·,·
COc1ccc2c(c1)CCc1sc(NC(=O)c3ccc(Br)cc3)nc1-2,·,0%,-21%,·,·,·
CCN(CC(=O)NCc1ccc(F)cc1)C(=O)Cc1ccc(OC)cc1,-1,0%,16µM*,-1%,-34%,-9%
O=C(Nc1nccs1)c1ccccc1N=Cc1ccccc1,1,-8%,28µM*,1%,28%,5%
Cc1ccc2[nH]c(=O)c(CN(CCO)Cc3nnnn3Cc3ccco3)cc2c1,·,10%,-12%,·,·,·
CCc1nn(CC(=O)N2CCN(c3cccc(C(F)(F)F)c3)CC2)c(=O)c2cccn12,·,1%,-2%,·,·,·
CCCCNS(=O)(=O)c1ccc2nc(SCC(=O)Nc3ccccc3)[nH]c2c1,0,3%,-3%,-6%,0%,3%
CCCc1cc(N2CCN(c3ccccn3)CC2)n2nc(C)c(-c3ccccc3)c2n1,0,-1%,28µM*,-3%,12%,23%
CC1CCC/C(=C\Nc2ccc3c(c2)OCO3)C1=O (stereo not given),0,-13%,-1%,2%,0%,-3%
O=C(C[n+]1ccc(-c2nnc3n2CCC3)cc1)c1ccc(Cl)cc1,-3,?,32µM*,6%,-29%,0%
CCN(CC)CCCNC(=O)c1ccc2c(c1)NC(=O)C(CS(=O)(=O)Cc1cccc(Br)c1)N2 (stereo not given),·,-5%,3.5µM*,·,·,·
COC(=O)c1ccc(NC(=O)c2ccccc2OCC(=O)Nc2ccc(Br)cc2)cc1,·,·,4%,·,·,·
CCn1cc(Br)c(C(=O)NC(C)c2ccccc2)n1 (stereo not given),72*,5%,1%,·,5%,-3%
O=C(Cn1ncc2c3ccccc3n(Cc3ccccc3)c2c1=O)N1CCN(c2ccccn2)CC1,-1,14%,?,-1%,4%,4%
CC(C)Nc1cccc(S(=O)(=O)N2CCCN(S(=O)(=O)c3ccc4c(c3)OCCO4)CC2)c1,·,12%,·,·,·,·
CCC1=C2CC[C@H]3C(=O)NC(=O)[C@H]3[C@H]2[C@@]2(C)C(=NCC(=O)OC)OC(=O)N2C1=O,·,·,·,·,·,3%
CCOC(=O)CSc1nc2cc(OC)c(OC)cc2cc1C#N,·,11%,32µM*,·,·,·
Cc1cc[n+](CC(=O)c2ccc(F)cc2)c2ccccc12,·,·,-15%,·,·,·
SMILES,IL-2 act,Pin1 inhibitor,ClpP mod,USP2a block,Integrin act MD,PKM2 activator
CCN(CC)c1ccc(-c2nn3c(-c4ccccc4OC)nnc3s2)cc1,0,9%,7.9µM*,-16%,-4%,7%
Cc1cc(C)n(-c2nc(NCC(C)O)c3c4c(sc3n2)CCCC4)n1 (stereo not given),1,0%,32µM*,3%,10%,-7%
CCOC(=O)CSc1nc2cc(OCC)ccc2cc1C#N,0,34%,16µM*,1%,2%,8%
N=c1n(CCCOc2ccc(F)cc2)c2ccccc2n1CC(N)=O,0,-3%,·,2%,-47%,-1%
Cc1cc(NC(=O)COC(=O)c2ccccc2NCCO)no1,-3,3%,16µM*,2%,24%,·
C=C1NN(Cc2ccc(OC)cc2)C(=O)N1c1ccccc1,·,·,-1%,·,·,·
O=C(Nc1ccc2c(c1)nc1n2CCN(Cc2ccccc2)C1)NC1CCCCC1,0,2%,28µM*,-6%,18%,0%
c1ccc(C2Nc3ccccc3-c3nc4ccccc4n32)cc1 (stereo not given),-2,?,61%,-1%,17%,3%
C=CCn1c(=N)c(C(=O)NCCCOC)cc2c(=O)n3ccccc3nc21,-2,-5%,6.3µM*,0%,17%,-2%
COc1ccc(-c2nc(CSCC(=O)NC3CCCc4ccccc43)c(C)o2)cc1OC (stereo not given),-2,?,28µM*,-5%,26%,7%
Nn1cnc2c(c1=O)C1(CCCCC1)Cc1ccccc1-2,4,2%,-10%,9%,13%,6%
C=CCn1c(=N)c(C(=O)NCCCOC)cc2c(=O)n3cc(C)ccc3nc21,1,-1%,-19%,-2%,-12%,0%
COc1ccccc1N(Cc1cc2cccc(C)c2[nH]c1=O)C(=O)c1cccc(Cl)c1,·,9%,25µM*,·,·,·
CCCc1cc(=O)oc2cc(C)cc(OCC(=O)O)c12,-2,0%,16µM*,1%,21%,-3%
CCOC(=O)Cn1c2ccc(OC)cc2c2nc3ccccc3nc21,51*,?,1%,-1%,23%,-2%
CCCCc1cc2c(cn1)=C(OC(=O)C1CCCC1)C(C)(OC(=O)CC)C(=O)C=2 (stereo not given),·,·,·,·,·,5%[11.5 µM]
COCCCNC(=O)COc1ccc(S(=O)(=O)Nc2ccccc2)cc1,0,0%,-6%,0%,9%,14µM*
Cc1ccc(/C=C/c2ccc(=O)n(Cc3ccccc3Cl)n2)cc1,0,3%,28µM*,0%,-11%,-9%
C/C=C1\COC(C(=O)NCCN2CCOCC2)(C(F)(F)F)C=C1C=C(C)C (stereo not given),·,4%,·,·,·,·
c1coc(Cn2c(-c3ccco3)nc3ccccc32)c1,-1,5%,28µM*,0%,2%,3%
COc1ccc(C(=O)OCC(N)=O)cc1[N+](=O)[O-],-2,2%,28µM*,1%,-2%,-1%

# Assay outcomes from PubChem BioAssay.
